In PubChem BioAssay (NCI) one finds growth data, which are given here for 40 compounds.

Values joined by “and” are separate entries in the source; they are usually repeats but may differ in a detail not shown here. Equal entries are not always repeated. Compounds without any hit were thinned out: in the full panel of roughly 83,000, 20% have a hit.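 Negative percent growth values reflect cell death: -40 means 40% of the cells present at the start died, and -100 means all died.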 Values without a mark were called inactive. Active and inactive are the calls of the source. The calls were made as follows: active = growth percent below 10; inactive = the rest.

This assay relates to MDA-MB-468 breast. Briefly: NCI-60 one-dose screen, 48 h (100 = growth as untreated, 0 = no growth, -100 = all killed). The settings on record: 10 µM unless noted.
Regarding `Clc1ccc(-c2nnc(-c3cccc4ccccc34)o2)cc1`, the growth was 19.1%.
Turning to `O=C(Nc1ccc(-n2ccc3c(NC(=O)c4ccccc4)ncnc32)cc1)c1ccc(Cl)c(C(F)(F)F)c1`, the growth was -5.36% (active).
As for `NNC(=O)c1ccc(C(=O)NN)cc1`, the growth is 102%.
`Cc1nnc(/N=C2\NC(=O)/C(=C/C=C/c3ccccc3)S2)s1`: the growth was 53%.
In the case of `C=C(C)[C@@H]1CC[C@]2(C(=O)N3CCNCC3)CC[C@]3(C)[C@H](CC[C@@H]4[C@@](C)(CCC(=O)N5CCNCC5)[C@H](C(=C)C)CC[C@]43C)[C@@H]12`, the growth was 49.5%.
To `O=C(O)c1cccc2c1-c1ccc(Cl)cc1C2` belongs 108%; to `CCN(CC)CCCNc1cc(OC)c(OC)c2cccnc12`, 90.5%; to `COc1ccc(C2CC(c3ccc(OC)c(OC)c3)=NN2C(=O)c2cc(OC)c(OC)c(OC)c2)cc1` (stereo not given), -32.5% (active).
Under `COc1nc2c(c(=O)n1C)CN(Cc1ccccc1)C=N2` stands 97.6%; under `CSc1nc(N)c(N)c(N)n1`, 114%; under `CC(C)(C)OC(=O)NCCc1ccc(N=C=S)cc1`, 60.6%.
As for `CC(C)(Sc1cc(C(C)(C)C)c(OC(=O)CCCC(=O)O)c(C(C)(C)C)c1)Sc1cc(C(C)(C)C)c(OC(=O)CCCC(=O)O)c(C(C)(C)C)c1`, the growth was 54.1%.
In the case of `COc1ccc(F)cc1/C=C/C(=O)/C=C(/C=C/c1cc(F)ccc1OC)OB(F)F`, the growth is 31.5%.
As to `Clc1cccc(Cl)c1C1CSc2ccccc2N=C1c1ccccc1` (stereo not given), the growth was 80.3%.
Regarding `Clc1cccc(Cl)c1C(Nc1nc2ccccc2s1)Nc1nc2ccccc2s1`, the growth was 72.3%.
Take `COc1ccccc1NC1=C(N2CCCCC2)C(=O)c2ccccc2C1=O`: the growth was 65.9%.
Take `CS(=O)(=O)Nc1cc(-c2ccc3ncc(C#N)c(NCc4ccccc4O)c3c2)cnc1Cl`: the growth is -23.1% (active).
For the compound `CCN(CC)C(=O)C1CCN(C(=O)c2ccccc2)CC1`, the growth was 109%.
Regarding `O=c1[nH]c2ccccc2cc1CSc1ccccc1Nc1nccc(-c2ccc(Cl)cc2)n1`, the growth was 99.3%.
As to `CCN(CC)CCCC(C)Nc1cnc(C(=O)Nc2cc(C)cc3cccnc23)cn1` (stereo not given), the growth was 9.36% (active).
Turning to `NNC(=O)CSc1nc2scc(-c3ccccc3)c2c(=O)n1-c1ccccc1`, the growth was 102%.
Under `Cc1[nH]c(=O)[nH]c(=O)c1CCSSCCc1c(C)[nH]c(=O)[nH]c1=O` stands 105%.
`CC(=O)OC(C)c1cccc(C#N)c1` (stereo not given): the growth is 105%.
To `CC(C)Sc1nc(-c2ccccc2)c(C#N)c(N2CCOCC2)n1` belongs 80.9%; to `COc1cc(CNS(=O)(=O)c2ccc(C)cc2)ccc1OCc1cn(-c2ccc(F)cc2)nn1`, 62.3%.
For the compound `NS(=O)(=O)c1ccc(Nc2nc(N/N=C/CCc3ccccc3)nc(Nc3ccccc3)n2)cc1`, the growth is 88.6%.
Regarding `S=C1SCC(c2ccccc2)S1` (stereo not given), the growth is 99.6%.
For `Cc1ccc2c(c1)C(C)Cc1c(ncnc1-n1cnc3cc(C)ccc31)N2C` (stereo not given), the growth is 9.76% (active).
For `CCCCCCCCNc1cc2c3c(c1)CCCN3CCC2`, the growth was -23% (active).
As for `CCN(CC)c1ccc(CN(CC(=O)c2ccc(Cl)c(Cl)c2)Cc2ccccc2)cc1`, the growth was 91.9%.
With `O=CN1N=C(c2ccc(Cl)cc2)CC1c1cccc(Nc2ccnc3cc(C(F)(F)F)ccc23)c1` (stereo not given), the growth was 32.9%.
To `CCN(CC)CCOc1ccc(-c2c(-c3ccccc3)c(=O)oc3ccccc23)cc1` belongs 72.9%; to `Cn1cc(-c2cc3c(Nc4ccc(CC(=O)Nc5cc(C(C)(C)C)on5)cc4)ncnc3[nH]2)cn1`, -74.3% (active) and -62.1% (active); to `COc1ccc2c(c1)/C(=C1\S/C(=N/c3nnc(C)s3)NC1=O)C(=O)N2Cc1ccc(Cl)cc1`, 50.9%.
Under `O=c1c(/C=C/c2c(O)ccc3ccccc23)nnc2sc(-c3cccc([N+](=O)[O-])c3)nn12` stands 40.9%.
In the case of `COc1nc(OC)nc(-c2cc(C(=O)c3ccc(Br)cc3)n3cc(C)cc(C)c23)n1`, the growth is 51%.
On to `COC(=O)c1c2c(c(C)[n+]([O-])c1C)C(=O)C(NCc1ccc(F)c(Cl)c1)=CC2=O`, for which the growth was -18% (active).
For `CC(C)[C@]12O[C@H]1[C@@H]1O[C@]13[C@]1(O[C@H]1C[C@H]1C4=C(CC[C@@]13C)C(=O)OC4)[C@@H]2OC(=O)CN(C)C`, the growth is -55.2% (active).
To `CC(C)OC(=O)Nc1cc(F)c(F)cc1F` belongs 84%; to `COc1ccc(CC(=O)Nc2nn3c(-c4cc(C(F)(F)F)cc(C(F)(F)F)c4)nnc3s2)cc1`, 48.4%.
